SMN2 splice enh: SMN2 splice variant enhancement; HEK293 SMN2-luciferase splicing reporter, luminescence, 30-36 h; Potency, µM (top dose mostly 46.1 µM), for inactives: at the highest dose activity change, positive = activation, actives largely listed as activators; 210,000 compounds, 2.8% hits; AID 1458; further: % of control where 0% means no effect; nearly all actives have a fitted effect of over 55% in size
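HEK293 cells carry an SMN2 minigene-luciferase reporter in which exon 7 inclusion puts luciferase in frame. Cells were seeded at 2000 cells/well, attached for 10-12 hours, then exposed to compounds for 30-36 hours at 37C before ONE-Glo luminescence.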
ELG1 DNA repair: inhibitors of ELG1-dependent DNA repair in HEK293T cells | 330,000 compounds, 2.3% hits | AID 504467 | HEK293T ELG1-luciferase reporter, luminescence, 16 h; DNA damage induced by 5-fluorouridine | Potency, µM (top dose mostly 46.1 µM), without a hit: at the top dose activity change, negative = inhibition, actives largely listed as inhibitors; further: on the % scale 0 is the no-effect control and ±100 the full control effect; nearly all actives have a fitted effect of over 55% in size
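HEK293T cells expressing luciferase-tagged ELG1 (2,000/well) received 5-Fluorouridine plus compound or DMSO for 16 hr at 37 °C. Luciferase was read by ONE-Glo luminescence after 30 min at room temperature.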
FLuc counter: counter-screen for miR-21 project: firefly luciferase inhibitors or activators; P08659; purified FLuc, Km substrates, luminescence inhibition; Potency, µM (titrated, usually from 57.5 µM), without a hit: top-dose activity change, negative = inhibition, most hits filed as inhibitors; 360,000 compounds, 6.9% hits;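 further: plate controls were vehicle for no effect and reference inhibitor for full effect; nearly all actives have a fitted effect of over 55% in size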
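Purified P. pyralis luciferase, 10 nM final, with Km-level 10 uM D-luciferin and 10 uM ATP in 50 mM Tris acetate pH 7.5, 10 mM Mg acetate, 0.01% Tween-20, 0.05% BSA; 6-point qHTS titration about 60 µM downward; luminescence read.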
ELG1 genotox: inducers of genotoxicity in HEK293T ELG1-luciferase cells. AID 504466. Potency, µM (doses to about 46 µM), for inactives: top-dose activity change, positive = activation, actives largely listed as activators. HEK293T ELG1-luciferase reporter, luminescence, 16 h. 330,000 compounds, 1.3% hits; further: % of control where 0% means no effect; nearly all actives have a fitted effect of over 60% in size
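Luminescence read-out: rising ELG1-luciferase signal, reflecting elevated ELG1 protein under genetic stress, flags genotoxic compounds. Cells were treated for 16 hr at 37 °C before ONE-Glo detection.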
Rab9 promoter act: activators of Rab9 promoter; Potency, µM (top dose mostly 9.22 µM), for the others: at the top dose activation, negative = inhibition, most hits filed as activators; 320,000 compounds, 2.8% hits; AID 485297; Huh7 Rab9 promoter-luciferase reporter, luminescence, 24 h; further: % of control where 0% means no effect; nearly all actives have a fitted effect of over 60% in size
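Quantitative HTS format; Huh7 Rab9-luciferase reporter cells (1500/well) receive compound 2 h post-plating, incubate 24 h at 37 °C, then get luciferase reagent for 10 min before luminescence reading.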
NPC1 prom act: NPC1 promoter activation; Huh7 NPC1 promoter luciferase reporter, 24 h; Potency, µM (doses to about 9.22 µM), for inactives: at the top dose activation, hits mostly activators; 320,000 compounds, 2.4% hits; AID 485313; further: % of control where 0% means no effect; nearly all actives have a fitted effect of over 60% in size
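Readout is luciferase luminescence, reflecting NPC1 promoter activation in stably transfected Huh7 cells after 24 h compound exposure at 37 °C in reduced-serum medium with 10% FBS.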
ELG1 FLuc counter: luciferase inhibition in cell-free luciferin readout for ELG1 hits | Potency, µM (titrated, usually from 46.1 µM), inactives show at the top dose activity change, negative = inhibition, actives largely listed as inhibitors | AID 624247 | cell-free firefly luciferase luminescence counter-screen, ViewLux | shares compounds with ELG1 DNA repair | 350 compounds, 3% hits; further: on the % scale 0 is the no-effect control and ±100 the full control effect
ELG1 Luc conf: inhibits ELG1-dependent DNA repair in HEK293T cells, confirmed; shares compounds with ELG1 DNA repair; HEK293T ELG1-luciferase levels, luminescence; cells co-treated with 5-fluorouridine; Potency, µM (top dose mostly 46.1 µM), without a hit: at the top dose activity change, negative = inhibition, usual class: inhibitors; 670 compounds, 68% hits; further: on the % scale 0 is the no-effect control and ±100 the full control effect; nearly all actives have a fitted effect of over 55% in size
ELG1 MMS Luc: MMS-stimulated human ELG1 repair inhibition, confirmed; shares compounds with ELG1 DNA repair; HEK293T luciferase-tagged ELG1 level, MMS stimulated; Potency, µM (doses to about 46.1 µM), for the others: top-dose activity change, negative = inhibition, most hits filed as inhibitors; 670 compounds, 53% hits; AID 624249; further: on the % scale 0 is the no-effect control and ±100 the full control effect; nearly all actives have a fitted effect of over 60% in size
ELG1 5-FU: confirmation of ELG1 repair inhibitors: viability with 5FU. cell viability with 5-FU, ELG1-dependent repair. Potency, µM (highest dose often 46.1 µM), for the others: at the highest dose activity change, negative = viability loss, actives largely listed as cytotoxic. 670 tested, under 10 active. shares compounds with ELG1 DNA repair. AID 624250;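 further: ELG1-luc HEK293T cells cotreated with 5-fluorouridine at 10 µM final; viability measured 16 h after compound addition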
ELG1 MMS viab: confirmation of ELG1 repair inhibitors: viability with MMS; shares compounds with ELG1 DNA repair; 670 compounds, 33% hits; Potency, µM (series often up to 46.1 µM), without a hit: at the top dose activity change, negative = viability loss, usual class: cytotoxic; Cell viability with MMS, ELG1-dependent DNA repair; AID 624251;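 further: ELG1-luc HEK293T cells co-treated with 10 µM MMS; viability read 16 h after compound addition; on the % scale 0 is the no-effect control and ±100 the full control effect; nearly all actives have a fitted effect of over 60% in size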
ELG1 unstim viab: unstimulated viability counter-screen for ELG1 repair hits; shares compounds with ELG1 DNA repair; cell viability counter-screen, unstimulated, luminescence; Potency, µM (titrated, usually from 45.9 µM), without a hit: at the highest dose activity change, negative = loss of viability, usual class: cytotoxic; 900 compounds, 8% hits; AID 624252;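 further: compound exposure lasted 16 hours before reading; on the % scale 0 is the no-effect control and ±100 the full control effect; nearly all actives have a fitted effect of over 55% in size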
FLuc biochem: counter-screen for ELG1 repair inhibitors: firefly luciferase inhibition. shares compounds with ELG1 DNA repair. purified firefly luciferase, luminescence counter-screen. 350 compounds, 10% hits. Potency, µM (highest dose often 57.5 µM), without a hit: top-dose activity, negative = inhibition, hits mostly inhibitors. AID 624253; further: on the % scale 0 is the no-effect control and ±100 the full control effect
An asterisk follows results filed as active; ? = inconclusive; . = not tested or not shown. Most compounds without a hit are left out; they make up all but 9.2% or so of the library. The call rests on the fitted dose curve; in most records, active means well fitted curve in the direction sought with a large enough effect; inconclusive means small, poorly fitted or top-dose-only effect, or another doubt; inactive means no such curve, though single readings can be large; an effect the other way counts as inactive or inconclusive. Potency means the concentration at half of the fitted maximal effect.

SMILES	SMN2 splice enh	ELG1 DNA repair	FLuc counter	ELG1 genotox	Rab9 promoter act	NPC1 prom act	ELG1 Luc conf	ELG1 MMS Luc	ELG1 5-FU	ELG1 MMS viab	ELG1 unstim viab	others
COc1ccc(C(=O)c2ccc(Br)cc2)cc1	-14%	1.2µM*	-11%	1%	?	30%	43%	0%	2%	-17%	7%
Nc1ccc2nc(SCC(=O)N3CCN(c4ccccc4)CC3)sc2c1	.	2.6µM*	-8%	-10%	-15%	-11%	?	7.9µM*	-3%	7.1µM*	?
COCCN1Cc2cccc(C(=O)NC(C)CCc3ccco3)c2C1=O (configuration not stated)	.	7%	-1%	1%	2%	-6%	.	.	.	.	.
Cc1ccc(OC(=O)c2cc(=O)c3ccccc3o2)cc1	3%	10%	0%	1%	1%	-1%	.	.	.	.	.
N#Cc1cc2cc3c(cc2nc1SCC(=O)N1CCOCC1)OCCO3	.	?	-7%	?	?	?	.	.	.	.	?	ELG1 FLuc counter=-13%;FLuc biochem=?
CN(C)c1ccc(C(=O)Nc2nnc(C3=COCCO3)o2)cc1	-7%	?	-17%	14%	24%	21%	.	.	.	.	.
Cc1ccc(N2CC(NC(=O)/C=C\c3ccc4c(c3)OCO4)CC2=O)cc1 (configuration not stated)	.	.	0%	.	.	.	.	.	.	.	.
CN(C)c1ccc(-c2cc3ccccc3c(=O)o2)cc1	.	?	.	?	.	.	.	.	.	.	?	ELG1 FLuc counter=86%;FLuc biochem=0.18µM*
COc1ccc(S(=O)(=O)N2CCOCC2)cc1NC(=O)c1cccc2c(=O)c(C)c(-c3ccccc3)oc12	.	4.1µM*	-1%	-6%	-2%	-5%	4.4µM*	-3%	13%	6%	-18%
Cc1ccc(CNC(=O)c2ccc(-n3cnc4cccnc43)cc2)cc1	.	.	7%	.	.	.	.	.	.	.	.
COc1cccc(-c2cncnc2NCCc2cnc[nH]2)c1	-7%	.	.	.	.	.	1.4µM*	?	0%	2%	?

Source: PubChem
